The source of these data is the supplement of paper PMC6658780.

Counter-ions that a name gives are not always drawn. ± gives the standard deviation of the averaged measurements.

In assay [1] the test system is Klebsiella pneumoniae KPC-119. In words: percent growth inhibition of drug alone vs DMSO control; higher = more growth inhibition. The following applies: antibiotic (0.125x MIC): none (0.1% DMSO).
Assay [2] deals with Klebsiella pneumoniae KPC-119. In words: percent growth inhibition of drug + antibiotic vs DMSO control; higher = more growth inhibition.
[3] abbreviates: antibiotic (0.125x MIC): colistin, 7 µM.
Setting [4] is: antibiotic (0.125x MIC): colistin, 20 µM.
[5] abbreviates: antibiotic (0.125x MIC): meropenem, 7 µM.

Take `CC(=O)OCC(=O)[C@@]1(O)CC[C@H]2[C@@H]3CCC4=CC(=O)CC[C@]4(C)[C@@]3(F)[C@@H](O)C[C@@]21C` [Fludrocortisone acetate]: the “percent growth inhibition of drug alone” value in assay [1] (7 µM) was found to be 1.64 ± 0.4%; in assay [1] (20 µM), 3.28 ± 1.7%. Further, the figures for the percent growth inhibition in assay [2] (setting [3]) and in assay [2] (setting [4]) were 58.4 ± 10% and -6.61 ± 5%, respectively.
Turning to `CCOC(=O)OC(C)OC(=O)[C@@H]1N2C(=O)[C@@H](NC(=O)[C@H](N)c3ccccc3)[C@H]2SC1(C)C` (some centres not stated) [Bacampicillin hydrochloride], the “percent growth inhibition of drug alone” value in assay [1] (7 µM) is 0.511 ± 1.4%; in assay [1] (20 µM), -0.333 ± 0.47%. For the same compound, the percent growth inhibition in assay [2] (setting [3]) is -4.19 ± 0.78%.
As for `COc1cc(C)nc(-n2nc(C)cc2OC)n1` [Epirizole], the results for the “percent growth inhibition of drug alone” value in assay [1] (7 µM) and in assay [1] (20 µM) were -1.76 ± 0.66% and -0.885 ± 4.3%, respectively. Also, the percent growth inhibition was 55.5 ± 7.9% in assay [2] (setting [3]) and -4.39 ± 3.8% in assay [2] (setting [4]).
With `Cc1cc(C(C)(C)CC(C)(C)C)ccc1OCCOCC[N+](C)(C)Cc1ccccc1` [Methyl benzethonium chloride], the “percent growth inhibition of drug alone” value in assay [1] (7 µM) was -1.94 ± 2.4%; in assay [1] (20 µM) it was -2.28 ± 0.9%. Also, the percent growth inhibition in assay [2] (setting [3]) was found to be 22 ± 6.4%.
`CC1=C(/C=C/C(C)=C/C=C/C(C)=C/C(=O)O)C(C)(C)CCC1` [Retinoic acid]: the “percent growth inhibition of drug alone” value turned out to be 1.08 ± 2.4% in assay [1] (7 µM) and 0.222 ± 2% in assay [1] (20 µM). Besides, the percent growth inhibition in assay [2] (setting [4]) is -10.3 ± 2.1%.
The like results for `COc1nc(C)nc(Cl)c1NC1=NCCN1` [Moxonidine] were, in that order, -0.572 ± 3.2%, -0.25 ± 3.1% and -7.57 ± 6.4%.
On to `OC(c1cc(C(F)(F)F)nc2c(C(F)(F)F)cccc12)C1CCCCN1` (configuration not stated) [Mefloquine hydrochloride], for which the entries for the “percent growth inhibition of drug alone” value in assay [1] (7 µM) and in assay [1] (20 µM) were 0.355 ± 6.6% and -2.15 ± 1.1%, respectively. The percent growth inhibition in assay [2] (setting [3]) was 1.61 ± 13%.
In the case of `CN1CCN(c2c(F)cc3c(=O)c(C(=O)O)cn4c3c2SCC4)CC1` [Rufloxacin], the “percent growth inhibition of drug alone” value in assay [1] (7 µM) worked out at 14.6 ± 2.5%; in assay [1] (20 µM), 83.22 ± 0.72%. Moreover, the percent growth inhibition came to 96.6 ± 3.1% in assay [2] (setting [3]) and 93.89 ± 0.36% in assay [2] (setting [4]).
Regarding `CCN1CCCC1CNC(=O)c1cc(S(N)(=O)=O)ccc1OC` (configuration not stated) [Sulpiride], the “percent growth inhibition of drug alone” value was -2.88 ± 3.1% in assay [1] (7 µM) and -3.73 ± 0.65% in assay [1] (20 µM). For the same compound, the percent growth inhibition in assay [2] (setting [4]) is -7.13 ± 1.4%.
Turning to `CO[C@@]1(NC(=O)Cc2cccs2)C(=O)N2C(C(=O)O)=C(COC(N)=O)CS[C@@H]21` [Cefoxitin sodium salt], the “percent growth inhibition of drug alone” value in assay [1] (7 µM) came out at 5.37 ± 2%; in assay [1] (20 µM), 7.08 ± 6.2%. Moreover, the percent growth inhibition in assay [2] (antibiotic (0.125x MIC): gentamicin, 7 µM) came out at 8.4 ± 13%.
Consider `CC(Cc1cccc(C(F)(F)F)c1)NCCOC(=O)c1ccccc1` (configuration not stated) [Benfluorex], for which the “percent growth inhibition of drug alone” value in assay [1] (7 µM) was 1.43 ± 3%; in assay [1] (20 µM) it was -0.224 ± 0.36%. Also, in assay [2] (setting [4]), the percent growth inhibition came to 4.58 ± 2.8%.
In the case of `O=C1NCN(c2ccccc2)C12CCN(CCCC(c1ccc(F)cc1)c1ccc(F)cc1)CC2` [Fluspirilen], the “percent growth inhibition of drug alone” value in assay [1] (7 µM) is -0.668 ± 2.3%; in assay [1] (20 µM), -1.04 ± 3.2%. The percent growth inhibition in assay [2] (setting [3]) is 4.99 ± 4%; in assay [2] (setting [4]), 96.4 ± 1.1%.
Regarding `CCCCC(CC)CNC(=N)NC(=N)NCCCCCCNC(=N)NC(=N)NCC(CC)CCCC` (configuration not stated) [Alexidine dihydrochloride], the percent growth inhibition in assay [2] (setting [5]) amounted to 99.739 ± 0.078%.
As to `CC1COc2c(N3CCN(C)CC3)c(F)cc3c(=O)c(C(=O)O)cn1c23` (configuration not stated) [Ofloxacin], the percent growth inhibition in assay [2] (setting [5]) amounted to 96.7 ± 3.1%.
